Results filed as inconclusive are left out. Calls of active or inactive are those of the source. The calls were made as follows: active = hit-call score of the fitted dose curve at least 0.9, where 1 is the maximum; inconclusive = response in the unintended direction; inactive = score below 0.9.
Read-out: glucuronosyltransferase (UGT1A1), UGT1A1 (gene 54658)
Assay: CLD_UGT1A1_6hr: CellzDirect (CLD) Gene Expression Assay for glucuronosyltransferase (UGT1A1) at 6 hours (AID 2283672)
Protocol: CLD_6hr is a cell-based, multiplexed-readout assay that uses hepatocyte, a human liver primary cell, with measurements taken at 6 hours after chemical dosing in a 96-well plate.CLD_UGT1A1_6hr is one of 16 assay component(s) measured or calculated from the CLD_6hr assay. It is designed to make measurements of mRNA induction, a form of inducible reporter, as detected with chemiluminescence signals by Quantitative Nuclease Protection Assay (qNPA) technology.Data from the assay component CLD_UGT1A1_6hr was analyzed at the endpoint, CLD_UGT1A1_6hr, in the positive analysis fitting direction relative to DMSO as the negative control and baseline of activity. Using a type of inducible reporter, gain-of-signal activity can be used to understand changes in the reporter gene as they relate to the gene UGT1A1. Furthermore, this assay endpoint can be referred to as a primary readout. To generalize the intended target to other relatable targets, this assay endpoint is annotated to the transferase intended target family, where subfamily is glucuronosyltransferase.
Human hepatocyte cultures were treated daily for two consecutive days with fresh dosing solutions containing appropriate concentrations of the 320 ToxCast chemicals (chemical identities were blinded to CellzDirect and other ToxCast collaborators), vehicle control (0.2% DMSO), and positive control inducers as summarized in Table 1. Due to the large number of treatment groups and chemicals examined, the ToxCast chemicals were divided into two groups (spanning two independent cultures of hepatocytes from separate donor preparations (Hu778: ToxCast plates 1 and 2; Hu776: ToxCast plates 3 and 4). Each preparation of human hepatocyte cultures was treated with respective vehicle control, medium only control, set of six positive controls/reference chemicals for the five hepatic receptor pathways, and a subset of eight of the ToxCast chemicals (indoxacarb, pyrithiobac-sodium, norflurazon, cyhalofop-butyl, methomyl, thiram, acetochlor, and propiconazole). These replicate data, coupled with internal replicates designed within the blinded ToxCast chemical library, provided additional data to evaluate interindividual differences between hepatocyte preparations and their potential impact on chemical profiles.Cell morphology and integrity were evaluated using phase-contrast microscopy as an indicator of hepatocyte cell health (Tyson & Green, 1987). Cultures for each treatment group (i.e., media, vehicle [0.2% DMSO], positive control inducers [multiple concentrations], and the ToxCast chemicals [multiple concentrations]) were observed and cell morphology was assessed relative to vehicle control cultures at each harvest time point (0, 6, 24, or 48 h). […] Images were evaluated at the conclusion of the study to assess changes in cell integrity and account for the effects of chemical exposure on uncharacteristic changes in concentration-dependent gene expression profiles. The results from these determinations of apparent cytotoxicity were annotated (yes/no) alongside the corresponding qNPA data for reference.At the conclusion of each treatment period, hepatocyte cultures (96-well) were washed with 1 volume of HBSS, lysed by addition of 25 ul ArrayPlate lysis buffer (HTG, Tucson, AZ), and 70 ul/well of Denaturation Oil, denatured by incubation at 95C for 10 min, and frozen at approximately -70C until analysis by nuclease protection assay (qNPA) (Roberts et al., 2007). For qNPA analysis, cell lysates were thawed at 50C for approximately 30 min, qNPA probes were added, and samples were incubated at 95C for 10 min to begin the detection process by denaturing the target RNA, dissociating the duplexes and secondary structure hybridization. At the conclusion of the hybridization period, S1 nuclease reagent was added to each sample to digest all nonprotected nucleotides at 50C for 60-90 min. […]

Q: Which outcome does the source give for `CCCCNC(=O)OCC#CI` here?
A: The outcome was “inactive”.

Q: With `Cc1c(F)c(F)c(COC(=O)C2C(/C=C(\Cl)C(F)(F)F)C2(C)C)c(F)c1F` (stereo not given) as the molecule, how does the outcome read?
A: Its outcome is “inactive”.

Q: With `CC(C)Oc1cc(-n2nc(C(C)(C)C)oc2=O)c(Cl)cc1Cl` as the molecule, how does the outcome read?
A: Its outcome is “inactive”.

Q: How did the outcome turn out when `CCCN(CCC)c1c([N+](=O)[O-])cc(S(N)(=O)=O)cc1[N+](=O)[O-]` was run?
A: Its outcome is “inactive”.

Q: For `CCCCNC(=O)n1c(NC(=O)OC)nc2ccccc21`, which outcome is on record?
A: Its outcome is “inactive”.

Q: How did the outcome turn out when `CNC(=O)ON=CC(C)(C)SC` was run?
A: The outcome was “inactive”.

Q: With `CC1=C(C(=O)Nc2ccccc2)SCCO1` as the molecule, how does the outcome read?
A: Its outcome is “inactive”.

Q: For `Oc1ccccc1-c1ccccc1`, which outcome is on record?
A: The outcome was “inactive”.

Q: How did the outcome turn out when `COc1nc(C)nc(NC(=O)NS(=O)(=O)c2ccccc2Cl)n1` was run?
A: Its outcome is “inactive”.

Q: How did the outcome turn out when `COc1cnc(OC)n2nc(NS(=O)(=O)c3c(OCC(F)F)cccc3C(F)(F)F)nc12` was run?
A: The outcome was “inactive”.

Q: With `COc1nc(C)nc(NC(=O)NS(=O)(=O)c2ccccc2CCC(F)(F)F)n1` as the molecule, how does the outcome read?
A: Its outcome is “inactive”.

Q: With `CCCCC(CC)COC(=O)c1ccccc1C(=O)OCC(CC)CCCC` (stereo not given) as the molecule, how does the outcome read?
A: The outcome was “inactive”.

Q: How did the outcome turn out when `CO/C=C(/C(=O)OC)c1ccccc1Oc1cc(Oc2ccccc2C#N)ncn1` was run?
A: Its outcome is “inactive”.

Q: How did the outcome turn out when `C#CCOS(=O)OC1CCCCC1Oc1ccc(C(C)(C)C)cc1` (stereo not given) was run?
A: Its outcome is “inactive”.

Q: How did the outcome turn out when `O=C(O)COc1nc(Cl)c(Cl)cc1Cl` was run?
A: The outcome was “inactive”.

Q: With `COP(=S)(OC)Oc1nc(Cl)c(Cl)cc1Cl` as the molecule, how does the outcome read?
A: Its outcome is “inactive”.

Q: Which outcome does the source give for `N#Cc1nn(-c2c(Cl)cc(C(F)(F)F)cc2Cl)c(N)c1S(=O)C(F)(F)F` (stereo not given) here?
A: Its outcome is “inactive”.

Q: How did the outcome turn out when `CCOC(=O)C(Cl)Cc1cc(-n2nc(C)n(C(F)F)c2=O)c(F)cc1Cl` (stereo not given) was run?
A: Its outcome is “inactive”.

Q: How did the outcome turn out when `CCNc1nc(Cl)nc(NC(C)C)n1` was run?
A: Its outcome is “inactive”.

Q: `CCc1nn(C)c(C(=O)NCc2ccc(C(C)(C)C)cc2)c1Cl` was tested. Which outcome did it give?
A: Its outcome is “inactive”.

Q: With `OC(c1ccc(Cl)cc1)(c1cncnc1)c1ccccc1Cl` (stereo not given) as the molecule, how does the outcome read?
A: The outcome was “inactive”.

Q: With `Cc1cc(Cl)ccc1OCC(=O)O` as the molecule, how does the outcome read?
A: Its outcome is “inactive”.

Q: With `COC(=O)c1ccccc1C(=O)OC` as the molecule, how does the outcome read?
A: The outcome was “inactive”.

Q: For `CCCCOC(=O)c1ccccc1C(=O)OCCCC`, which outcome is on record?
A: Its outcome is “inactive”.

Q: With `COC(=O)C=C(C)OP(=O)(OC)OC` as the molecule, how does the outcome read?
A: Its outcome is “inactive”.

Q: `C=CC1(C)OC(=O)N(c2cc(Cl)cc(Cl)c2)C1=O` (stereo not given) was tested. Which outcome did it give?
A: The outcome was “inactive”.

Q: With `CON(C)C(=O)Nc1ccc(Cl)c(Cl)c1` as the molecule, how does the outcome read?
A: The outcome was “inactive”.

Q: How did the outcome turn out when `CCON=C(CC)C1=C(O)CC(c2c(C)cc(C)cc2C)CC1=O` (stereo not given) was run?
A: Its outcome is “inactive”.

Q: How did the outcome turn out when `COc1ccc(C(c2ccc(OC)cc2)C(Cl)(Cl)Cl)cc1` was run?
A: The outcome was “inactive”.

Q: `CCOC(=O)CC(SP(=S)(OC)OC)C(=O)OCC` (stereo not given) was tested. Which outcome did it give?
A: Its outcome is “inactive”.

Q: With `N#Cc1cc(Br)c(O)c(Br)c1` as the molecule, how does the outcome read?
A: Its outcome is “inactive”.

Q: Which outcome does the source give for `N#CC(CCc1ccc(Cl)cc1)(Cn1cncn1)c1ccccc1` (stereo not given) here?
A: Its outcome is “inactive”.

Q: `O=C(O)c1nc(Cl)ccc1Cl` was tested. Which outcome did it give?
A: Its outcome is “inactive”.

Q: How did the outcome turn out when `CCOc1cc(Oc2ccc(C(F)(F)F)cc2Cl)ccc1[N+](=O)[O-]` was run?
A: The outcome was “inactive”.

Q: `C=CCC1=C(C)[C@@H](OC(=O)[C@@H]2[C@@H](C=C(C)C)C2(C)C)CC1=O` was tested. Which outcome did it give?
A: The outcome was “inactive”.

Q: For `CCNc1nc(Cl)nc(NCC)n1`, which outcome is on record?
A: Its outcome is “inactive”.

Q: Which outcome does the source give for `CC(Oc1ccc(Cl)cc1Cl)C(=O)O` (stereo not given) here?
A: The outcome was “inactive”.

Q: `COc1nc(NC(C)C)nc(NC(C)C)n1` was tested. Which outcome did it give?
A: The outcome was “inactive”.

Q: `COC(=O)C(C)Oc1ccc(Oc2ccc(Cl)cc2Cl)cc1` (stereo not given) was tested. Which outcome did it give?
A: The outcome was “inactive”.

Q: For `CC1COC(Cn2cncn2)(c2ccc(Oc3ccc(Cl)cc3)cc2Cl)O1` (stereo not given), which outcome is on record?
A: Its outcome is “inactive”.

Source: PubChem BioAssay (EPA / NIEHS)
